# PubChem BioAssay AID1671189 (National Center for Advancing Translational Sciences (NCATS), 2021)
# Hit rate of the full screen: of about 1,100 compounds, about 70 (6%) were called active. A call without a number means that no potency is given here. Inconclusive results (about 22%) are left out. The call rests on the fitted dose curve; in most records, active means well fitted curve in the direction sought with a large enough effect; inconclusive means small, poorly fitted or top-dose-only effect, or another doubt; inactive means no such curve, though single readings can be large or run the other way. This excerpt belongs to a sample that is enriched for actives.
# Biological target: Polyunsaturated fatty acid lipoxygenase ALOX12 (Homo sapiens) (UniProt P18054)
# Sequence (P18054 whole entry, looked up): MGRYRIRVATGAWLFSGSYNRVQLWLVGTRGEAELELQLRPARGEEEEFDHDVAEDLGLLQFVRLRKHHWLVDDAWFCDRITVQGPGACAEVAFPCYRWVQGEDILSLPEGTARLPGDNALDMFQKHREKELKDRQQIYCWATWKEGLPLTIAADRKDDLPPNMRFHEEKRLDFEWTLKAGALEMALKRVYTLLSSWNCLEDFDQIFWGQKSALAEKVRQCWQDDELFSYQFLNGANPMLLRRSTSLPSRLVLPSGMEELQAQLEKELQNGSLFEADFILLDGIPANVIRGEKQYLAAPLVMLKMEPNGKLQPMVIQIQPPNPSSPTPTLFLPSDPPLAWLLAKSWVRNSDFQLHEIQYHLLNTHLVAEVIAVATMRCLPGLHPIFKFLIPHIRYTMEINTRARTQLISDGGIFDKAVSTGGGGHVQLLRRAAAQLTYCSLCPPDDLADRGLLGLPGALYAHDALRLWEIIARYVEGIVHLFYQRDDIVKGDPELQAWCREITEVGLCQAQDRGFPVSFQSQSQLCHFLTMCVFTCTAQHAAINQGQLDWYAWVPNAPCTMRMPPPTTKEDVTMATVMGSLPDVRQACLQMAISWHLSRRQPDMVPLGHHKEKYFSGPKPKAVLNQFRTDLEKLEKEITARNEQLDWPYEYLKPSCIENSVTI
# Experiment: Confirmatory qHTS assay for inhibitors of human arachidonate 12S-lipoxygenase (ALOX12): Round 2
# Conditions: purified human 12-LOX, xylenol orange absorbance; series mostly up to 125 µM
# Source text: Assay Provider: Theodore R. Holman Ph.D. University of California, Santa Cruz, California Human lipoxygenase 12hLO is a member of the closely related lipoxygenase family of enzymes which catalyze the site-specific oxidation of arachidonic acid to various hormone precursor molecules and as such is a candidate for drug development in a variety of disease areas, such as cancer and inflammation. Inhibition of 12hLO activity was screened by utilizing arachidonic acid as a substrate. The extent of hydroperoxide product formation was measured by a secondary chromogenic reaction in which xylenol orange (XO, Sigma-Aldrich, cat. number 39,818-7) reacts with the ferric ions produced from the reaction between the hydroperoxide and ferrous ions. The Fe (III)-XO complex is characterized with red-shifted absorbance at 560 nm. A purified preparation of human 12hLO was supplied by Dr. Holman laboratory, University of California, Santa Cruz.
# PROTOCOL TABLE SEQUENCE No. (e.g., 1, 2, 3, etc.); […] (e.g., Cells, Incubation, Reagent, etc.); VALUE; DESCRIPTION 1; Enzyme; 3 uL; 150 nM 12hLO enzyme solution dispensed in 1536-well Greiner black, clear bottom plates. 2; Compound; 23 nL; compounds and controls were added. 3; Incubate; 15 min; room temperature. 4; Substrate; 1 uL; 40 uM arachidonic acid (final concentration). 5; Incubate; 30 min; room temperature. 6; Reagent; 4 uL; Fe-XO solution was added to each well. 7; Incubation; 30 min; room temperature 8; Detector; absorbance; Read 1 at 405 nm absorbance using ViewLux (PerkinElmer) CCD imager. 9; Detector; absorbance; Read 2 at 573 nm absorbance using ViewLux (PerkinElmer) CCD imager. NOTES (numbers refer to sequence above) 1; 150 nM 12hLO (final concentration) in buffer solution (25 mM Hepes, 0.01% Triton X-100, pH 7.0) was dispensed in columns 1, 2, 5-48. Column 1 is neutral (100% activity). Buffer only was dispensed in columns 3 and 4 as no enzyme negative controls. The plates were covered with metal lids with gas-exchange holes. 2; Compounds were pin transferred via a Kalypsys Pin Tool (Wako USA) in column 5 - 48. Control compound was transferred in column 2, titration of nordihydroguaiaretic acid (NDGA, Sigma-Aldrich, N5023) with top concentration of 20 mM in DMSO then 1:3 dilution in duplicate. Dilution factor of 23 nL into 4 uL final assay volume. 3; Covered assay plates were incubated for 15 min at room temperature. 4; Substrate was added to start the reaction; 40 uM arachidonic acid (Sigma-Aldrich, St. Louis, MO) was dispensed throughout the plate. 6; Chromogenic detection reagent solution (divalent iron/xylenol orange, Fe-XO) was added to each well: 200 uM xylenol orange, 300 uM ferrous ammonium sulfate prepared freshly in 50 mM sulfuric acid. 8, 9; Two absorbance readouts were obtained at 405 nm and at 573 nm using a ViewLux high-throughput CCD plate imager (PerkinElmer). The 573 to 405 (Read 2 / Read 1) absorbance ratio was used to compute reaction progress.
# Potency means the concentration at half of the fitted maximal effect.
row,SMILES,Potency
1,COc1ccccc1NC(=O)Nc1ccc2n(c1=O)C[C@H]1C[C@@H]2CN(C2CCOCC2)C1,14.1 µM (active)
2,O=C(Cc1ccc(Cl)cc1)N1Cc2ccccc2CC2(CCCN2CC2CCNC2)C1 (stereo not given),inactive
3,CSc1ccc(-c2ccc(=O)n3c2[C@@H]2C[C@@H](CN(S(C)(=O)=O)C2)C3)cc1,inactive
4,O=C(O)C1=NOC2CN(Cc3cccc(Br)n3)CC12 (stereo not given),inactive
5,CSc1ccc(CN2CCN(C(=O)COc3ccc(C)cc3)CC2)cc1,inactive
6,O=C(O)C1CN(Cc2ncc[nH]2)CCN(C(=O)Cc2cccs2)C1 (stereo not given),inactive
7,C#C[C@H]1CN2CC[C@H]1C[C@@H]2COC(=O)NCCC,17.8 µM (active)
8,CSc1ccc(-c2ccc(=O)n3c2[C@@H]2C[C@@H](CN(S(=O)(=O)c4cccs4)C2)C3)cc1,15.8 µM (active)
9,O=C(Nc1ccc2n(c1=O)C[C@H]1C[C@@H]2CN(Cc2ccc(F)cc2)C1)c1cccs1,inactive
10,CCOc1ccc(CN(CCc2ccc3c(c2)OCO3)Cc2ccc(C)cc2)cc1,inactive
11,Cc1o[nH]c(=O)c1C[C@H](N)C(=O)O,inactive
12,CCN1C[C@]2(COC(=O)c3ccccc3N3C(=O)CC(C)C3=O)CC[C@H](OC)[C@@]34C5C[C@@H]6[C@@H](OC)C[C@@](O)(C5[C@H]6OC)[C@](O)([C@@H](OC)C23)[C@@H]14 (stereo not given in full),inactive
13,N[C@@]1(C(=O)O)CC[C@H](C(=O)O)C1,inactive
14,c1cc2nc(C3CCNCC3)[nH]c2cn1,inactive
15,CCCS(=O)(=O)N1C[C@@H]2C[C@H](C1)c1c(-c3ccc(Cl)cc3)ccc(=O)n1C2,inactive
